Consider 7 compounds from PubChem BioAssay (Tox21).

Where “and” joins values, the source holds several entries; their conditions need not be identical. Equal values may be shown once. Results filed as inconclusive are left out. A structure can be active in one record and inactive in another. Calls of active or inactive are those of the source. The call rests on the fitted dose curve; in most records, active means well fitted curve in the direction sought with a large enough effect in the repeat runs; inconclusive means weak or mixed curves; inactive means no such curve, though single readings can be large; an effect the other way counts as inactive or inconclusive.

Experiment [1] can be described thus: Caspase-3/7 induction in HepG2 cells by small molecules, qHTS assay (AID 1346978). Further: nearly all actives have a fitted effect of over 15% in size. Further: potency means the concentration at half of the fitted maximal effect. In short, it runs like this: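 Caspase-3/7 induction was measured by Caspase-Glo 3/7 luminescence (30 min, room temperature) after a 17 hr compound exposure of wild-type HepG2 cells seeded at 2,000 per well and pre-incubated 5 hr.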
For orientation: qHTS replaces the single test concentration by a dilution series.

Experiment [2] is described as follows: Caspase-3/7 induction in CHO-K1 cells by small molecules, qHTS cell viability counter screen (AID 1346979). Further: nearly all actives have a fitted effect of over 35% in size. Further: potency means the concentration at half of the fitted maximal effect. In short, it runs like this: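 Wild-type CHO-K1 cells were seeded at 1,500 per well, rested 5hr at 37 C, then exposed to compounds in DMSO. After 16hr, CellTiter-Fluor reagent was added and fluorescence read 1hr later as the viability measure.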
Experiment [3] can be described thus: Caspase-3/7 induction in CHO-K1 cells by small molecules, qHTS assay (AID 1346980). Further: nearly all actives have a fitted effect of over 15% in size. Further: potency means the concentration at half of the fitted maximal effect. The gist of the method: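 Luminescent Caspase-Glo 3/7 read (30min, room temperature) quantified apoptosis induction. Cells were wild-type CHO-K1, treated with compound for 17hr at 37 C and 5% CO2.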
Experiment [4] can be described thus: Caspase-3/7 induction in HepG2 cells by small molecules, qHTS cell viability counter screen (AID 1346981). Further: nearly all actives have a fitted effect of over 30% in size. Further: potency means the concentration at half of the fitted maximal effect. The gist of the method:
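Cell viability is measured as a cytotoxicity counter screen alongside the Caspase-Glo 3/7 readout in identical wells. Wild-type HepG2 cells are treated with test compounds for 16 hr at 37 C before CellTiter-Fluor addition and a 1-hr incubation.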

The target of experiment [5] is Nuclear receptor subfamily 1 group I member 2 (Homo sapiens) (UniProt O75469). The experiment can be described thus: Human pregnane X receptor (PXR) small molecule agonists, qHTS assay (AID 1346982). Further: nearly all actives have a fitted effect of over 35% in size. Further: potency means the concentration at half of the fitted maximal effect. In short, it runs like this:
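Cells: HepG2 stably carrying PXR-Luc. Medium held 5% charcoal-stripped FBS. Compounds in DMSO added after 5 hr plating, incubated 24 hr, then luminescence quantified with ONE-Glo.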

Experiment [6] concerns the target Nuclear receptor subfamily 1 group I member 2 (Rattus norvegicus) (UniProt Q9R1A7). The experiment can be described thus: Rat pregnane X receptor (rPXR) activation by small molecules, qHTS assay (AID 1346983). Further: nearly all actives have a fitted effect of over 20% in size. The following applies: rPXR luciferase reporter cells, One-Glo luminescence, 24 h; stronger effect = higher value. In short, it runs like this: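 Luminescent readout (One-Glo luciferase, 30 min room temperature) followed 24 hr compound treatment at 37 C of rPXR cells plated 2,000 per well and preincubated 5hr; qHTS format with compounds delivered in DMSO.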

In experiment [7] the target is Nuclear receptor subfamily 1 group I member 2 (Homo sapiens) (UniProt O75469). Briefly: CYP3A4 induction through human pregnane X receptor (PXR) by small molecules, qHTS assay (AID 1346984). Further: nearly all actives have a fitted effect of over 40% in size. In short, it runs like this: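 Quantitative HTS in DPX-2 cells, i.e. HepG2 transfected with PXR response element and CYP3A4-promoter luciferase. Compounds in DMSO incubated 24hr at 37C; then P450-Glo CYP3A4 substrate, 3uM final, 3hr; One-Glo luminescence.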

Experiment [8] has the same target. The experiment can be described thus: Human pregnane X receptor (PXR) activation by small molecules, qHTS assay (AID 1346985). Further: nearly all actives have a fitted effect of over 40% in size. The gist of the method: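 DPX-2 cells (HepG2 co-transfected with a PXR response element and a CYP3A4-promoter luciferase construct) were seeded at 2,000 per well, rested 5 hr at 37C, then exposed to DMSO-dissolved compounds for 24 hr. Activation was read as luciferase luminescence.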

The target in experiment [9] is Cytochrome P450 2D6 (Homo sapiens) (UniProt P10635). Briefly: Cytochrome P450 Family 2 Subfamily D Member 6 (CYP2D6) small molecule antagonists: luciferase reporter qHTS assay (AID 1671196). Further: nearly all actives have a fitted effect of over 50% in size. Further: potency means the concentration at half of the fitted maximal effect. The gist of the method:
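Enzyme and proluciferin substrate were first combined with test chemical for 10 min at room temperature. Adding NADPH regeneration solution started a 1 h reaction, stopped with luciferin detection reagent and read by luminescence 20 min later.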
(In general: A reporter such as luciferase makes a cellular process visible.)

Experiment [10] addresses Cytochrome P450 2C19 (Homo sapiens) (UniProt P33261). Briefly: Cytochrome P450 Family 2 Subfamily C Member 19 (CYP2C19) small molecule antagonists: luciferase reporter qHTS assay (AID 1671197). Further: nearly all actives have a fitted effect of over 65% in size. Further: potency means the concentration at half of the fitted maximal effect. In short, it runs like this: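 P450-Glo CYP2C19 screening system; proluciferin substrate; DMSO compound stocks; 10 min RT preincubation; NADPH regeneration, 1 h at 37C; luciferin detection reagent, 20 min RT; luminescence as RLU.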

For experiment [11], the target named is Cytochrome P450 2C9 (Homo sapiens) (UniProt P11712). Briefly: Cytochrome P450 Family 2 Subfamily C Member 9 (CYP2C9) small molecule antagonists: luciferase reporter qHTS assay (AID 1671198). Further: nearly all actives have a fitted effect of over 50% in size. Further: potency means the concentration at half of the fitted maximal effect. In short, it runs like this: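 Enzyme-substrate mix preincubated with compound 10 min at room temperature; reaction started with NADPH regeneration solution, 1 h 37C. Luminescent luciferin product read after 20 min detection reagent.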

In experiment [12] the target is Cytochrome P450 1A2 (Homo sapiens) (UniProt P05177). The experiment can be described thus: Cytochrome P450 Family 1 Subfamily A Member 2 (CYP1A2) small molecule antagonists: luciferase reporter qHTS assay (AID 1671199). Further: nearly all actives have a fitted effect of over 50% in size. Further: potency means the concentration at half of the fitted maximal effect. In short, it runs like this:
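Compounds were incubated with CYP1A2 and a luminogenic proluciferin substrate for 10 min at room temperature before the reaction was started with NADPH regeneration solution. After 1 h, detection reagent was added and light output, proportional to CYP activity, was recorded.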

The target of experiment [13] is Voltage-gated inwardly rectifying potassium channel KCNH2 (Homo sapiens) (UniProt Q12809). Briefly: Human Ether-a-go-go-Related Gene (hERG) channel small molecule antagonists: fluorescence cell-based qHTS assay (AID 1671200). Further: nearly all actives have a fitted effect of over 50% in size. Further: potency means the concentration at half of the fitted maximal effect. In short, it runs like this:
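U2OS cells expressing the channel were plated at 1000 cells/well, incubated overnight at 37 C, then loaded with FluxOR II thallium-sensitive dye for 1 h at room temperature in the dark, with a further 10 min at room temperature before stimulation.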
For orientation: Block of hERG is tested as a sign of cardiac risk.

Experiment [14] has as its target Cytochrome P450 3A4 (Homo sapiens) (UniProt P08684). Briefly: Cytochrome P450 Family 3 Subfamily A Member 4 (CYP3A4) small molecule antagonists: luciferase reporter qHTS assay (AID 1671201). Further: nearly all actives have a fitted effect of over 50% in size. Further: potency means the concentration at half of the fitted maximal effect. In short, it runs like this:
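P450-Glo CYP3A4 system with proluciferin substrate; compounds preincubated 10 min RT with enzyme-substrate mix, then NADPH regeneration added for 1 h RT. Detection reagent 20 min, luminescence read as relative luminescence units.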
On the % scale 0 is the no-effect control and ±100 the full control effect.

Sequence of Cytochrome P450 2D6 (Homo sapiens) (P10635 whole entry, looked up): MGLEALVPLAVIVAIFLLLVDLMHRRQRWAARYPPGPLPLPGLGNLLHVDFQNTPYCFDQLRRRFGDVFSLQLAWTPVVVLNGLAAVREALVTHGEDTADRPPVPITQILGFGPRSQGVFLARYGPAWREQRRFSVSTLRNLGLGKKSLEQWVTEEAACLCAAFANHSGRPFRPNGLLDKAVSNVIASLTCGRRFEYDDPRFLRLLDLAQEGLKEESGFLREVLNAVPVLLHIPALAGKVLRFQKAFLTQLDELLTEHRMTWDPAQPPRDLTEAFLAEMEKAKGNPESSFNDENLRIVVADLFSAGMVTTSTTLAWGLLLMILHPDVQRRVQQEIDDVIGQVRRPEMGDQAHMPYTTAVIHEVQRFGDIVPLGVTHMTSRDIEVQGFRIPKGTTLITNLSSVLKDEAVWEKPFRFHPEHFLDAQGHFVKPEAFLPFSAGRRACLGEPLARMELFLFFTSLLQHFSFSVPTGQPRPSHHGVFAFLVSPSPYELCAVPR
Sequence of Voltage-gated inwardly rectifying potassium channel KCNH2 (Homo sapiens) (Q12809 whole entry, looked up): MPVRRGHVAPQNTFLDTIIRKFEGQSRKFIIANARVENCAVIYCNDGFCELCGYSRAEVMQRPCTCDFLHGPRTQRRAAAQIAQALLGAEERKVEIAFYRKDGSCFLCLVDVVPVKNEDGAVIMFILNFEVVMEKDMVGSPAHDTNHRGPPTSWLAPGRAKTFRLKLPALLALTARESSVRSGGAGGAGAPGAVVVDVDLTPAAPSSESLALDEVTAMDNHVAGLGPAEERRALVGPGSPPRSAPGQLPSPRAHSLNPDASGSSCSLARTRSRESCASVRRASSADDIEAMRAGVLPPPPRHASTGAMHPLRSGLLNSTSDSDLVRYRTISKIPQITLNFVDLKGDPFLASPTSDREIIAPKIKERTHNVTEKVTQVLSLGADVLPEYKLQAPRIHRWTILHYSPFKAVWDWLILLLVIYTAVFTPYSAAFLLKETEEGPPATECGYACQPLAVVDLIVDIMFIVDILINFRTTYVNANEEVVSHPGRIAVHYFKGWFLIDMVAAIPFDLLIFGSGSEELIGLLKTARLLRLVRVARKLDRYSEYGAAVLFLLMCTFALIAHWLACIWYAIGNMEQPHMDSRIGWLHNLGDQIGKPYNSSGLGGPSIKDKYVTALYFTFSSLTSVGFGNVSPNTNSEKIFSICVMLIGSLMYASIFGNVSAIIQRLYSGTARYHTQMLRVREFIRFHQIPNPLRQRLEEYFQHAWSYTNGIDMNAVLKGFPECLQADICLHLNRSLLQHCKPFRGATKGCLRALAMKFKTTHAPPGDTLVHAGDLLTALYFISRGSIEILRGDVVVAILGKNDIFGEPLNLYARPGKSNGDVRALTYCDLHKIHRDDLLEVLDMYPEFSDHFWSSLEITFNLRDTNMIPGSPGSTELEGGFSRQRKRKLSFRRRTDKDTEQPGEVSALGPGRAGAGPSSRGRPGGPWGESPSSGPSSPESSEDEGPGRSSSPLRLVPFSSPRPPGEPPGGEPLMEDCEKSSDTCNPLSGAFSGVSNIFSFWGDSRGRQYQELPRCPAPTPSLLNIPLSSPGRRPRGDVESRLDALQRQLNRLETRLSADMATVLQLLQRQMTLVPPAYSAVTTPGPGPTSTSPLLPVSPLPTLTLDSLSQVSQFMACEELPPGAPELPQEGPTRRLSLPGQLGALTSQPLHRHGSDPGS
Sequence of Cytochrome P450 2C19 (Homo sapiens) (P33261 whole entry, looked up): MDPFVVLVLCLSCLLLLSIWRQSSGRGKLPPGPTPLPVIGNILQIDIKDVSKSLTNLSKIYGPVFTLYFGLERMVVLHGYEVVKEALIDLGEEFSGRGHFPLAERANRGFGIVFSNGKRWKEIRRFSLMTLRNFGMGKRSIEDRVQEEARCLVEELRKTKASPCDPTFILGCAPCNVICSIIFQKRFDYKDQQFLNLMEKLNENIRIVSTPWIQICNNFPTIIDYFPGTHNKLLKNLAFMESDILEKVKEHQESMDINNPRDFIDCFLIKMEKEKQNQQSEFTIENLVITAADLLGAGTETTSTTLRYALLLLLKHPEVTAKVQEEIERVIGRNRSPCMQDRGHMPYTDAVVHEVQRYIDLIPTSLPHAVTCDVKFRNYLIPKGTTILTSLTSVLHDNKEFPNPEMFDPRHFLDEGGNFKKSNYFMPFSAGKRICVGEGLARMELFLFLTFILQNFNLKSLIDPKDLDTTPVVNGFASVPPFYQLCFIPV
Sequence of Cytochrome P450 1A2 (Homo sapiens) (P05177 whole entry, looked up): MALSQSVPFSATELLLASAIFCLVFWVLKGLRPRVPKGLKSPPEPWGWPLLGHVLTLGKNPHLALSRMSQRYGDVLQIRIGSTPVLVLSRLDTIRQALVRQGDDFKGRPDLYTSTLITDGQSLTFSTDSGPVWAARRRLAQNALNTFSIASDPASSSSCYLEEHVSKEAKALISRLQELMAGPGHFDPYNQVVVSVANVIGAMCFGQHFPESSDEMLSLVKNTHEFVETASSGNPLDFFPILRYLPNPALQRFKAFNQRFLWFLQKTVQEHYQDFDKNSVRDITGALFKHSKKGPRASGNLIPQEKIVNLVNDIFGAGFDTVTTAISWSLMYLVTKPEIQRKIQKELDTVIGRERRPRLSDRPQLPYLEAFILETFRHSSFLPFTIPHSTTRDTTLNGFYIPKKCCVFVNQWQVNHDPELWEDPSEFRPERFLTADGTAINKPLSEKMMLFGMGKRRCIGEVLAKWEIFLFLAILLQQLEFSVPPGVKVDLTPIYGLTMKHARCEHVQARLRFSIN
Sequence of Nuclear receptor subfamily 1 group I member 2 (Homo sapiens) (O75469 whole entry, looked up): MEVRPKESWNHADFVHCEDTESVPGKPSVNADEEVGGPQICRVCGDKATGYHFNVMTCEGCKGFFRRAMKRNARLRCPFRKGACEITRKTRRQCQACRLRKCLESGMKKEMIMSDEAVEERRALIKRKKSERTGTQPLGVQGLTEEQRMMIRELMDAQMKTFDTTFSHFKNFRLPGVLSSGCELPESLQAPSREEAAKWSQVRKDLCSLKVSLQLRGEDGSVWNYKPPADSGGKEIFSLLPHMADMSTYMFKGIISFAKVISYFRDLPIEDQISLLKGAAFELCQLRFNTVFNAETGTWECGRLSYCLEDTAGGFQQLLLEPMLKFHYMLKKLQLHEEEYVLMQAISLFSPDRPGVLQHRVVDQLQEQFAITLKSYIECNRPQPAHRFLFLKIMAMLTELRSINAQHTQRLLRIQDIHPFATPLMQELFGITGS
Sequence of Cytochrome P450 3A4 (Homo sapiens) (P08684 whole entry, looked up): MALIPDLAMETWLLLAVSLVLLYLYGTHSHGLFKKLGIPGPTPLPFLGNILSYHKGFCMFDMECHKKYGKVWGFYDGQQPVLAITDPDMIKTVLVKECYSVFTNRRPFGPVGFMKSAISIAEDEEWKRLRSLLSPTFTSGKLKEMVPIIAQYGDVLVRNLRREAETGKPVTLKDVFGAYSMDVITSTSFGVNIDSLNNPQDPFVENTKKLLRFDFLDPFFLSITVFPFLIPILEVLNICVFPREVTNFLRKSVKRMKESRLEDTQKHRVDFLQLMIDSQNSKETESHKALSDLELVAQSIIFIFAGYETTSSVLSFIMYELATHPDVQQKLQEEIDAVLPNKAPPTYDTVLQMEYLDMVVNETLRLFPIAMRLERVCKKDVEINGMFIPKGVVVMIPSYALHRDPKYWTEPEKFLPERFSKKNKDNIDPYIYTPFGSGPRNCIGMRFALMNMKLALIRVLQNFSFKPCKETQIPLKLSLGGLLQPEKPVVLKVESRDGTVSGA
Sequence of Cytochrome P450 2C9 (Homo sapiens) (P11712 whole entry, looked up): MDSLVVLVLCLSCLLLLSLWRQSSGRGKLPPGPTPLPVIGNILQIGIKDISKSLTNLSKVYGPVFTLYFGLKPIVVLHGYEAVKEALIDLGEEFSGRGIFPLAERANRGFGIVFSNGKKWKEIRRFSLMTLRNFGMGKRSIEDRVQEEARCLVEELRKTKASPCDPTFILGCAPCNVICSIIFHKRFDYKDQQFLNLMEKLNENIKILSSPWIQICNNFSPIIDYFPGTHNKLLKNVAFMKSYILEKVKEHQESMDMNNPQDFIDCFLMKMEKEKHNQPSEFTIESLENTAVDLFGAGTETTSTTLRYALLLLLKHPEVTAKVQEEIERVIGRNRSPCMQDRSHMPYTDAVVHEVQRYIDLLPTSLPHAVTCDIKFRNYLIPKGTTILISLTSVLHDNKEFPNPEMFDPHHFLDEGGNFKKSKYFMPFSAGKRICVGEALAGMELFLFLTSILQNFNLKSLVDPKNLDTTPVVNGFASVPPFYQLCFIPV
Sequence of Nuclear receptor subfamily 1 group I member 2 (Rattus norvegicus) (Q9R1A7 whole entry, looked up): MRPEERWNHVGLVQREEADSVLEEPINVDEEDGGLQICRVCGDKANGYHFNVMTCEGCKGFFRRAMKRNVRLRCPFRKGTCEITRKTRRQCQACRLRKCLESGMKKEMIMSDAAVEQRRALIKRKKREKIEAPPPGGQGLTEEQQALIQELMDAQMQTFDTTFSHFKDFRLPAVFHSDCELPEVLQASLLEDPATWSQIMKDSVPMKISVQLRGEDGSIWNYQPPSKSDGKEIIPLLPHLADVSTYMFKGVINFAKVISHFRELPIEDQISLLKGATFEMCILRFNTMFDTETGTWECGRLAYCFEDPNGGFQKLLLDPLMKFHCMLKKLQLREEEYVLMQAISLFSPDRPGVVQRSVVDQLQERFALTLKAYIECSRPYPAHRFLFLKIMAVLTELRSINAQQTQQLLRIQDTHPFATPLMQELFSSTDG

Regarding `COc1nc(C)nc(Cl)c1NC1=NCCN1`, the Potency result in [1], in experiment [2], in experiment [3], in [4], in experiment [5] and in experiment [7] was “inactive” in each case. The Potency result in [8], in [9], in [10], in experiment [11], in experiment [12] and in experiment [13] was “inactive” in each case. Moreover, the Potency result in experiment [14] was “inactive”. Besides, the max activation in [6] was -0.617% (inactive).
Take `CCCCCCCCCCCCc1ccccc1O`: the Potency in experiment [1] is 60.3 µM (active) and 54.5 µM (active); in experiment [2], 53.8 µM (active) and 54.5 µM (active); in experiment [3], 60.3 µM (active) and 68.6 µM (active); in [4], 60.3 µM (active) and 48.6 µM (active); in [5], 6.03 µM (active); in experiment [10], 1.57 µM (active) and 3.17 µM (active). In addition, the Potency in experiment [11] is 7.01 µM (active) and 11.2 µM (active); in [12], 35.1 µM (active) and 31.7 µM (active); in experiment [14] it was 31.3 µM (active) and 63.3 µM (active). The Potency entry in [9] and in experiment [13] was “inactive” each time.
For the compound `CCCCCC(=O)O[C@]1(C(C)=O)CC[C@H]2[C@@H]3CCC4=CC(=O)CC[C@]4(C)[C@H]3CC[C@@]21C`, the Potency entry in experiment [1], in [3] and in [12] was “inactive” each time. For the same compound, the Potency in experiment [2] is 60.7 µM (active) and 33.5 µM (active); in [4] it was 60.7 µM (active); in [5], 9.62 µM (active) and 11.9 µM (active); in experiment [9], 6.28 µM (active) and inactive; in experiment [10], 17.7 µM (active) and 17.4 µM (active); in [11], 7.91 µM (active) and 11 µM (active). Moreover, the Potency in experiment [13] was 19.4 µM (active).
As for `O=C1CC2(CCCC2)CC(=O)N1CCCCN1CCN(c2ncccn2)CC1`, the Potency entry in [1], in [3] and in experiment [4] was “inactive” in each case. Moreover, in experiment [2], the Potency was 54.5 µM (active) and inactive.
As for `CC(=O)N[C@@H](CS)C(=O)O`, the Potency result in experiment [1], in experiment [2], in experiment [3], in experiment [4], in experiment [5] and in [7] was “inactive” in each case. In addition, the Potency result in experiment [8], in experiment [9], in experiment [11], in experiment [12], in experiment [13] and in experiment [14] was “inactive” in each case. Besides, the max activation in experiment [6] was -0.291% (inactive). In addition, the Potency in [10] was 56.3 µM (active) and inactive.
For `CCOC(=O)C(C)C(C)=O` (stereo not given), the Potency result in experiment [1], in experiment [2], in experiment [3], in experiment [4], in experiment [5] and in experiment [9] was “inactive” each time. Moreover, the Potency result in experiment [10], in [11], in experiment [13] and in experiment [14] was “inactive” throughout. Also, the Potency in [12] was 35.8 µM (active).
For the compound `C=C(C)C(=O)O`, the Potency result in experiment [1], in [2], in experiment [3], in experiment [4], in experiment [5] and in experiment [9] was “inactive” in each case. In addition, the Potency result in [10], in experiment [11], in experiment [12], in experiment [13] and in [14] was “inactive” throughout.
